Measured values published in PubChem BioAssay (NCATS).
Records with an inconclusive call do not appear. Activity calls are given as the source filed them. Unless noted, the call rests on the fitted dose curve; in most records, active means well fitted curve in the direction sought with a large enough effect; inconclusive means small, poorly fitted or top-dose-only effect, or another doubt; inactive means no such curve, though single readings can be large; an effect the other way counts as inactive or inconclusive.

What was measured:
[1] = biological target: 3',5'-cyclic-AMP phosphodiesterase 4B (Homo sapiens) (UniProt Q07343); assay: qHTS Assay for Inhibitors of PDE-IV (AID 607; active means well fitted activation curve with a large enough effect in the main read-out, with a control signal flat, not every such curve was filed as active; further: % of control where 0% means no effect)
How it was run: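 HEK293 ACTOne cells with CNG channel (1000/well), endogenous PDE4; membrane potential dye, compounds up to 22.9 uM final. Fluorescence Ex 535/Em 590; RO 20-1724 (100 uM final) as reference.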

[2] = Cell Viability - Mesenchymal (AID 546);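 further: cells exposed to compound for 40 hours before reading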
How it was run: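 Normal human renal glomerulus-derived kidney mesenchymal cells, 1000 per well in complete medium, were treated with compounds for 40 hr at 37 °C. Viability was read as intracellular ATP by CellTiter-Glo luminescence; AC50 values came from Hill-equation fits of qHTS concentration-response data.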

[3] = Cellular Toxicity (caspase-3) Jurkat (AID 655); settings: Jurkat caspase-3 activation, luminescence, DMSO = 0%, tamoxifen = 100%; at 92.2 µM (top of the series);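 further: cells exposed to compound for 16 h at 37 °C before reading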
How it was run: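 qHTS in human Jurkat T-cell leukemia line: 16 hr compound treatment at 37 °C, caspase-3/7 activity measured by Caspase-Glo luminescence. AC50 derived from Hill equation.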

[4] = Cellular Toxicity (caspase-3) HUV-EC-C (AID 656)
How it was run: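 Concentration-dependent caspase 3/7 induction was assessed in HUV-EC-C cells exposed for 16 hours. Data scaled between DMSO and tamoxifen (100 uM) controls.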

[5] = Cellular Toxicity (caspase-3) SHSY5Y (AID 657);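 further: cells exposed to compound for 16 hours at 37 °C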
How it was run: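 Readout: caspase-cleaved peptide-aminoluciferin substrate driving luciferase light in SH-SY5Y neuroblastoma cells after 16 h treatment. Response normalized to DMSO and 10 uM staurosporine controls.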

[6] = Cellular Toxicity (caspase-3) BJ (AID 658);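 further: 0% = DMSO basal and 100% = 10 µM staurosporine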
How it was run: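 Luminescent aminoluciferin-substrate cleavage reports caspase 3/7 activity in normal human BJ fibroblasts after 16 hr compound exposure at 37 °C. Normalized to DMSO (basal) and 10 uM staurosporine (100%); AC50 from Hill fit of concentration-response.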

[7] = Cellular Toxicity (caspase-3) MRC-5 (AID 659);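 further: 0% = DMSO basal and 100% = 10 µM staurosporine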
How it was run: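 Luminescence from caspase-cleaved aminoluciferin substrate (Caspase-Glo 3/7, 1 hr RT) reports caspase 3/7 activity in MRC-5 lung fibroblasts after 16 hr compound exposure. Normalized to DMSO basal and 10 uM staurosporine as 100%; AC50 from Hill fits.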

[8] = Cellular Toxicity (caspase-3) Mesangial (AID 660);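 further: cells exposed to compound for 16 h before the caspase read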
How it was run: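 Human renal glomerular mesangial cells (1000/well) were treated with compounds for 16 h at 37 °C in complete medium, then caspase 3/7 activity was read by Caspase-Glo luminescence. Data were normalized to DMSO and 100 uM tamoxifen; AC50 from Hill fits.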

[9] = Cellular Toxicity (caspase-3) H-4-II-E (AID 663); settings: Potency: caspase-3 activation; further: potency means the concentration at half of the fitted maximal effect;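 on caspase-3 activation: cells exposed to compound for 16 hr before readout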
How it was run: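 Luminescence from caspase-cleaved aminoluciferin substrate, read 20 min after reagent addition, reports caspase 3/7 activation in rat H-4-II-E cells after 16 hr compound exposure. Normalized to DMSO (basal) and 100 uM tamoxifen (100%); AC50 from Hill fits.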

[10] = Cellular Toxicity (caspase-3) N2a (AID 665);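 further: compound exposure lasted 16 h at 37 °C before readout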
How it was run: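 Mouse N2a neuroblastoma cells (1500/well) were treated with compounds for 16 h at 37 °C, then caspase-3/7 activity was read by Caspase-Glo luminescence after 1 h at room temperature. Data were normalized to DMSO and 10 uM staurosporine; AC50 from Hill fits.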

Sequence of 3',5'-cyclic-AMP phosphodiesterase 4B (Homo sapiens) (Q07343 whole entry, looked up): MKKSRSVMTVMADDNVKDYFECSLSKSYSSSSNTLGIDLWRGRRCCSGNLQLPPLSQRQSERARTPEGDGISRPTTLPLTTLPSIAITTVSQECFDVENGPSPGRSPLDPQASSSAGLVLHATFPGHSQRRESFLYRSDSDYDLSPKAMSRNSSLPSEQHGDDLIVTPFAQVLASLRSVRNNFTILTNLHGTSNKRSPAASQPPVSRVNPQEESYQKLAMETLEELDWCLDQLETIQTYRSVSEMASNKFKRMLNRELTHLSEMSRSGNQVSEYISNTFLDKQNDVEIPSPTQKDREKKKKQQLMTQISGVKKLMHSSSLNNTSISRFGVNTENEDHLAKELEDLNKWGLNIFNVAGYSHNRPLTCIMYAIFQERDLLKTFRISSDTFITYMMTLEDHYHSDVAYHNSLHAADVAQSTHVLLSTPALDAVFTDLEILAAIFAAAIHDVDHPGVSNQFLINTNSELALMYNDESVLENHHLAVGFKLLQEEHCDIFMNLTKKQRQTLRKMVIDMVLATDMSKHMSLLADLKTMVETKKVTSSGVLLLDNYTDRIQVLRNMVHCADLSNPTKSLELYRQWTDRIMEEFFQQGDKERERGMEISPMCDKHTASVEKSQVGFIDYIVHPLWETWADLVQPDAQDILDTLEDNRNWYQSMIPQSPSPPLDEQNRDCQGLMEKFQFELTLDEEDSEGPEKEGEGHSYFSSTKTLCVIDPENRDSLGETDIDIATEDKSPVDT

CCCCNc1ccc(C(=O)OCCOCCOCCOCCOCCOCCOCCOCCOCCOC)cc1
inactive: outcome [1]

COc1cc(N)c(Cl)cc1C(=O)NC1CCN(Cc2ccccc2)CC1
inactive: outcome [1]

O=C(O)c1ccc(S(=O)(=O)N(Cl)Cl)cc1
inactive: outcome [2] | caspase-3 activation [3] 0.943% | outcome [4] | outcome [5] | outcome [6] | outcome [7] | outcome [8] | Potency [9] | outcome [10]

C=C[C@H]1CN2CC[C@H]1C[C@@H]2[C@@H](O)c1ccnc2ccc(OC)cc12
inactive: outcome [2] | outcome [4] | outcome [5] | outcome [6] | outcome [7] | outcome [8] | Potency [9] | outcome [10]

O=C1C(CCS(=O)c2ccccc2)C(=O)N(c2ccccc2)N1c1ccccc1 (configuration not stated)
inactive: outcome [1]

CC(C)(C)NC[C@H](O)COc1cccc2c1CCCC2=O
inactive: outcome [1]

CCCCC(CC)COC(=O)c1ccc(N(C)C)cc1 (configuration not stated)
inactive: outcome [2] | caspase-3 activation [3] 1.94% | outcome [4] | outcome [5] | outcome [6] | outcome [7] | outcome [8] | Potency [9] | outcome [10]

COc1cc([C@H]2Oc3cc([C@H]4Oc5cc(O)cc(O)c5C(=O)[C@@H]4O)ccc3O[C@@H]2CO)ccc1O
active: Potency [9] 31.6 µM
inactive: outcome [2] | caspase-3 activation [3] 7.36% | outcome [4] | outcome [5] | outcome [6] | outcome [7] | outcome [8] | outcome [10]

CN(C)CCC[C@@]1(c2ccc(F)cc2)OCc2cc(C#N)ccc21
inactive: outcome [1]

Oc1c(Cl)cc(Cl)c(Cl)c1Cc1c(O)c(Cl)cc(Cl)c1Cl
inactive: outcome [2] | outcome [4] | outcome [5] | outcome [6] | outcome [7] | outcome [8] | Potency [9] | outcome [10]

CCOc1ccc(NC(C)=O)cc1
inactive: outcome [2] | outcome [1] | caspase-3 activation [3] -0.173% | outcome [4] | outcome [5] | outcome [6] | outcome [7] | outcome [8] | Potency [9] | outcome [10]

CCc1oc2ccccc2c1C(=O)c1cc(Br)c(O)c(Br)c1
inactive: outcome [1]

CCOc1ccccc1C(N)=O
inactive: outcome [2] | caspase-3 activation [3] -0.33% | outcome [4] | outcome [5] | outcome [6] | outcome [7] | outcome [8] | Potency [9] | outcome [10]

COc1ccc(C(Cl)=C(c2ccc(OC)cc2)c2ccc(OC)cc2)cc1
inactive: outcome [2] | caspase-3 activation [3] 2.72% | outcome [4] | outcome [5] | outcome [6] | outcome [7] | outcome [8] | Potency [9] | outcome [10]

NC(=O)c1ccccc1O
inactive: outcome [2] | caspase-3 activation [3] -0.838% | outcome [4] | outcome [5] | outcome [6] | outcome [7] | outcome [8] | Potency [9] | outcome [10]

C/C=C/c1ccc(O)c(OC)c1
inactive: outcome [2] | caspase-3 activation [3] 1.5% | outcome [4] | outcome [5] | outcome [6] | outcome [7] | outcome [8] | Potency [9] | outcome [10]

OC[C@H]1O[C@@H]2O[C@H]3[C@H](O)[C@@H](O)[C@@H](O[C@H]4[C@H](O)[C@@H](O)[C@@H](O[C@H]5[C@H](O)[C@@H](O)[C@@H](O[C@H]6[C@H](O)[C@@H](O)[C@@H](O[C@H]7[C@H](O)[C@@H](O)[C@@H](O[C@H]8[C@H](O)[C@@H](O)[C@@H](O[C@H]1[C@H](O)[C@H]2O)O[C@@H]8CO)O[C@@H]7CO)O[C@@H]6CO)O[C@@H]5CO)O[C@@H]4CO)O[C@@H]3CO
inactive: outcome [2] | caspase-3 activation [3] 1.07% | outcome [4] | outcome [5] | outcome [6] | outcome [7] | outcome [8] | Potency [9] | outcome [10]

Cc1cc(-c2ccccc2)nnc1NCCN1CCOCC1
inactive: outcome [1]

CCOC(=O)c1ccc(N)cc1
inactive: outcome [1]

O=C(O)CCC(=O)Nc1ccc(S(=O)(=O)Nc2nccs2)cc1
inactive: outcome [1]

COc1ccc(C(=O)c2ccccc2)c(O)c1
inactive: outcome [2] | outcome [1] | caspase-3 activation [3] 25.4% | outcome [4] | outcome [5] | outcome [6] | outcome [7] | outcome [8] | Potency [9] | outcome [10]

CCN(CC)CCNC(=O)c1cc(Br)c(N)cc1OC
inactive: outcome [1]

CC(C)(C)NC[C@H](O)COc1nsnc1N1CCOCC1
inactive: outcome [1]

CN1CCC[C@@H]1CCO[C@](C)(c1ccccc1)c1ccc(Cl)cc1
inactive: outcome [1]

CCCN(CCC)S(=O)(=O)c1ccc(C(=O)O)cc1
inactive: outcome [2] | outcome [1] | caspase-3 activation [3] 1.65% | outcome [4] | outcome [5] | outcome [6] | outcome [7] | outcome [8] | Potency [9] | outcome [10]

NCCNc1cccc2ccccc12
inactive: outcome [2] | caspase-3 activation [3] 6.22% | outcome [4] | outcome [5] | outcome [6] | outcome [7] | outcome [8] | Potency [9] | outcome [10]

Oc1ccc(Cl)cc1Cc1cc(Cl)ccc1O
active: caspase-3 activation [3] 86%
inactive: outcome [4] | outcome [5] | outcome [6] | outcome [7] | outcome [8] | Potency [9] | outcome [10]
